Inconclusive results are not listed. The source made the active and inactive calls.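 Rule for the calls, unless noted: active = normalized viability below 100% at a tested concentration; inactive = the rest.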
Assays:
[1] = viability loss in pontine glioma line – cell-based, SU-DIPG-XVII, MIPE5.0, CellTiter-Glo, qHTS, dose response (AID 1347060; cut-off not given, nearly all actives have AC50 up to about 26 µM;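 for AC50: cells exposed to compound for 48 hours before viability readout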); details: CellTiter-Glo ATP luminescence
[2] = viability loss in pontine glioma line – cell-based, SU-DIPG-XIII, MIPE4.0, CellTiter-Glo, qHTS, dose response (AID 1347061; cut-off not given, nearly all actives have AC50 up to about 37 µM;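 note: cells exposed to compound for 48 hours before readout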); details: CellTiter-Glo ATP luminescence
[3] = viability loss in pontine glioma line – cell-based, JHH-DIPG-1, MIPE4.0, CellTiter-Glo, qHTS, dose response (AID 1347062; cut-off not given, nearly all actives have AC50 up to about 27 µM;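 for AC50: cells exposed to compound for two days before readout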); details: JHH-DIPG-1 viability, CellTiter-Glo ATP luminescence
[4] = viability loss in pontine glioma line – cell-based, SU-DIPG-IV, MIPE4.0, CellTiter-Glo, qHTS, dose response (AID 1347063; cut-off not given, nearly all actives have AC50 up to about 30 µM;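 note: compound exposure lasted 48 hours before the viability readout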); details: CellTiter-Glo ATP luminescence
[5] = viability loss in pontine glioma line – cell-based, SU-DIPG-XXV, MIPE5.0, CellTiter-Glo, qHTS, dose response (AID 1347065; cut-off not given, nearly all actives have AC50 up to about 26 µM;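 note: cells exposed to compound for 48 hours before ATP readout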); details: CellTiter-Glo ATP luminescence
[6] = growth inhibition of DIPG cells – cell-based, MIPE4.0 library, CellTiter-Glo luminescence, qHTS (AID 1347066; cut-off not given, nearly all actives have AC50 up to about 30 µM;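 note: cells exposed to compound for 48 hours before readout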); details: SU-DIPG-VI viability, CellTiter-Glo ATP luminescence
[7] = viability loss with induced miR-34 in A549 – imaging, A549 dox-inducible miR-34, nuclei and caspase counts, primary screen (AID 1347080;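 active = compounds whose cell count with miR-34 switched on is under 0.7 times the count with it off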); details: A549 miR-34 inducible, Hoechst nuclei count, 48 h
[8] = compounds altering HSF1 focus formation in cells – imaging, Selleck Cancer Library (AID 1347162; in the data active = plate-normalised HSF1 focus index below about 0.46); details: human cells, HSF1 nuclear foci imaging, at 10 µM; SSMD: measured here: HSF1 foci SSMD mean; cell count: measured here: cell number; plate-normalised HSF1 focus index: stronger effect = lower value
[9] = MELAS cybrid and Rieske KO viability enhancers – cell-based, MELAS cybrids, Rieske KO mouse fibroblasts, CellTiter-Glo, primary screen (AID 1508586;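 active = mean z-score across replicates of 1.96 or higher in either the MELAS or the Rieske mutant cell line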;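 note: z relative to plate mean and SD of compound and empty wells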); details: low glucose
[10] = drug combination growth inhibition, ovarian cancer – cell-based, oncology-focused library, rucaparib conditional, profiling panel (AID 1508598); details: patient-derived ovarian cancer cells, CellTiter-Glo viability, 144 h, stronger effect = lower value
[11] = JHH-DIPG-1 glioma cell viability, MIPE5.0 library, CellTiter-Glo luminescence, qHTS (AID 1347067; cut-off not given, nearly all actives have AC50 up to about 26 µM;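 note: cells exposed to compound for 48 hours before readout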); details: JHH-DIPG-1 glioma viability, CellTiter-Glo ATP luminescence
[12] = growth inhibition of DIPG cells – cell-based, MIPE5.0 library, qHTS (AID 1347068; cut-off not given, nearly all actives have IC50 up to about 30 µM;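 for IC50: cells exposed to compound for 48 hours before viability readout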); details: SU-DIPG-XXV viability
[13] = at 0.000305 µM, OCI-C5x cells, with rucaparib 10 µM, 100% = cells with rucaparib alone
[14] = at 0.000305 µM, OCI-C5x cells, without rucaparib
[15] = at 0.000305 µM, OCI-P5x cells, with rucaparib 20 µM, 100% = cells with rucaparib alone
[16] = at 0.000305 µM, OCI-P5x cells, without rucaparib
[17] = at 0.00122 µM, OCI-C5x cells, with rucaparib 10 µM, 100% = cells with rucaparib alone
[18] = at 0.00122 µM, OCI-C5x cells, without rucaparib
[19] = at 0.00122 µM, OCI-P5x cells, with rucaparib 20 µM, 100% = cells with rucaparib alone
[20] = at 0.00122 µM, OCI-P5x cells, without rucaparib
[21] = at 0.00488 µM, OCI-C5x cells, with rucaparib 10 µM, 100% = cells with rucaparib alone
[22] = at 0.00488 µM, OCI-C5x cells, without rucaparib
[23] = at 0.00488 µM, OCI-P5x cells, with rucaparib 20 µM, 100% = cells with rucaparib alone
[24] = at 0.00488 µM, OCI-P5x cells, without rucaparib
[25] = at 0.0195 µM, OCI-C5x cells, with rucaparib 10 µM, 100% = cells with rucaparib alone
[26] = at 0.0195 µM, OCI-C5x cells, without rucaparib
[27] = at 0.0195 µM, OCI-P5x cells, with rucaparib 20 µM, 100% = cells with rucaparib alone
[28] = at 0.0195 µM, OCI-P5x cells, without rucaparib
[29] = at 0.0781 µM, OCI-C5x cells, with rucaparib 10 µM, 100% = cells with rucaparib alone
[30] = at 0.0781 µM, OCI-C5x cells, without rucaparib
[31] = at 0.0781 µM, OCI-P5x cells, with rucaparib 20 µM, 100% = cells with rucaparib alone
[32] = at 0.0781 µM, OCI-P5x cells, without rucaparib
[33] = at 0.313 µM, OCI-C5x cells, with rucaparib 10 µM, 100% = cells with rucaparib alone
[34] = at 0.313 µM, OCI-C5x cells, without rucaparib
[35] = at 0.313 µM, OCI-P5x cells, with rucaparib 20 µM, 100% = cells with rucaparib alone
[36] = at 0.313 µM, OCI-P5x cells, without rucaparib
[37] = at 1.25 µM, OCI-C5x cells, with rucaparib 10 µM, 100% = cells with rucaparib alone
[38] = at 1.25 µM, OCI-C5x cells, without rucaparib
[39] = at 1.25 µM, OCI-P5x cells, with rucaparib 20 µM, 100% = cells with rucaparib alone
[40] = at 1.25 µM, OCI-P5x cells, without rucaparib
[41] = at 5 µM, OCI-C5x cells, with rucaparib 10 µM, 100% = cells with rucaparib alone
[42] = at 5 µM, OCI-C5x cells, without rucaparib
[43] = at 5 µM, OCI-P5x cells, with rucaparib 20 µM, 100% = cells with rucaparib alone
[44] = at 5 µM, OCI-P5x cells, without rucaparib

O=C(NCCCNc1nc(Nc2cccc(NC(=O)N3CCCC3)c2)ncc1I)c1cccs1
1.03: fold change ([7]; measured here: relative caspase fold change +Dox/-Dox)
2940: cell count ([7]; measured here: total cells without miR-34 induction)
inactive: fold change ([7]; stronger effect = lower value, cell number ratio, induced over uninduced) 0.948 | plate-normalised HSF1 focus index [8] 0.877 | z-score ([9]; MELAS cybrid survival, CellTiter-Glo 48 h, stronger effect = higher value) -0.385 | viability [10, 13] 115% | viability [10, 14] 106% | viability [10, 17] 116% | viability [10, 18] 102% | viability [10, 21] 110% | viability [10, 24] 103% | viability [10, 25] 112% | viability [10, 26] 102% | viability [10, 27] 104% | viability [10, 28] 101% | viability [10, 29] 123% | viability [10, 30] 112% | viability [10, 32] 106% | viability [10, 33] 137% | viability [10, 34] 120% | viability [10, 37] 122% | viability [10, 38] 120% | viability [10, 42] 127%
2780: cell count ([7]; measured here: total cells with miR-34 induction, stronger effect = lower value)
7460: cell count [8]
-3.5: SSMD [8]
-0.479: z-score ([9]; Rieske KO mouse fibroblast survival, CellTiter-Glo 72 h)
active: AC50 [1] 16.6 µM | AC50 [2] 20.9 µM | AC50 [3] 23.5 µM | AC50 [4] 14.8 µM | AC50 [5] 3.72 µM | AC50 [6] 20.9 µM | viability [10, 15] 91.2% | viability [10, 16] 89.1% | viability [10, 19] 97.1% | viability [10, 20] 94.8% | viability [10, 22] 97.8% | viability [10, 23] 97.7% | viability [10, 31] 99.5% | viability [10, 35] 98.3% | viability [10, 36] 99.8% | viability [10, 39] 85.2% | viability [10, 40] 99.1% | viability [10, 41] 76.6% | viability [10, 43] 68.2% | viability [10, 44] 91.4%

O=C1CCC[C@@H]2[C@H]3CCC[N+]4([O-])CCC[C@@H](CN12)[C@@H]34 (stereo not given in full)
inactive: outcome [1] | outcome [2] | outcome [3] | outcome [4] | outcome [5] | outcome [6] | outcome [11] | outcome [12]

COC1CCC(N(C(=O)C2CCC(C)CC2)c2cc(C3=CCCCC3)sc2C(=O)O)CC1 (stereo not given)
inactive: outcome [1] | outcome [2] | outcome [3] | outcome [4] | outcome [5] | outcome [11] | outcome [12]

Cc1ccc(C(=O)N(CCCN)[C@@H](c2oc3cc(Cl)ccc3c(=O)c2Cc2ccccc2)C(C)C)cc1
0.849: SSMD [8]
6430: cell count [8]
inactive: outcome [2] | plate-normalised HSF1 focus index [8] 1.05
active: AC50 [1] 0.0332 µM | AC50 [3] 14.8 µM | AC50 [4] 29.6 µM | AC50 [5] 0.0118 µM | AC50 [6] 8.33 µM | AC50 [11] 1.66 µM | IC50 [12] 0.0417 µM | viability [10, 13] 50.8% | viability [10, 14] 63.1% | viability [10, 15] 62% | viability [10, 16] 22.5% | viability [10, 17] 56.4% | viability [10, 18] 61.8% | viability [10, 19] 50.3% | viability [10, 20] 19.3% | viability [10, 21] 54.9% | viability [10, 22] 63.8% | viability [10, 23] 58.3% | viability [10, 24] 18.4% | viability [10, 25] 57.6% | viability [10, 26] 55.3% | viability [10, 27] 55.3% | viability [10, 28] 19.7% | viability [10, 29] 54.6% | viability [10, 30] 50.1% | viability [10, 31] 51.5% | viability [10, 32] 20.3% | viability [10, 33] 54.9% | viability [10, 34] 50.6% | viability [10, 35] 55.7% | viability [10, 36] 19.2% | viability [10, 37] 49.2% | viability [10, 38] 49% | viability [10, 39] 48.4% | viability [10, 40] 17.8% | viability [10, 41] 4.98% | viability [10, 42] 4.99% | viability [10, 43] 0.708% | viability [10, 44] 6.42%
